S1P2 blocker: blocks the human S1P2 receptor | O95136 | cell-based S1P2 antagonist assay, inhibition at 5 uM | inhibition, % at 5 µM | 0.21% of 97,000 active; in the data active = inhibition above about 45%;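 note: CRE beta-lactamase reporter cells expressing human S1P2 stimulated with S1P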
Target sequence (O95136 whole entry, looked up): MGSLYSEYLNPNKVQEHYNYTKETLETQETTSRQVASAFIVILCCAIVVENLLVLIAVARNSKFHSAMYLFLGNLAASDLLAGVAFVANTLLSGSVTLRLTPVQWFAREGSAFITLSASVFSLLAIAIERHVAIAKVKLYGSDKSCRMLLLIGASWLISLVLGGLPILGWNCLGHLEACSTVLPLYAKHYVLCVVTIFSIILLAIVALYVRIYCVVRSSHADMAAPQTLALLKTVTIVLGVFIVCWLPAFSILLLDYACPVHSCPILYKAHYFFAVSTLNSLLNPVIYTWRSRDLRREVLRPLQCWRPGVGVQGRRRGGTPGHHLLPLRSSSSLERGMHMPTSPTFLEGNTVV
GALR2 ag: GALR2 (human) receptor agonism; O43603; GALR2-expressing cells, agonist activation read-out; activation, % (test concentration not listed); 0.48% of 140,000 active; AID 803; in the data active = activation above about 5%, passing the limit was not always enough
Target sequence (O43603 whole entry, looked up): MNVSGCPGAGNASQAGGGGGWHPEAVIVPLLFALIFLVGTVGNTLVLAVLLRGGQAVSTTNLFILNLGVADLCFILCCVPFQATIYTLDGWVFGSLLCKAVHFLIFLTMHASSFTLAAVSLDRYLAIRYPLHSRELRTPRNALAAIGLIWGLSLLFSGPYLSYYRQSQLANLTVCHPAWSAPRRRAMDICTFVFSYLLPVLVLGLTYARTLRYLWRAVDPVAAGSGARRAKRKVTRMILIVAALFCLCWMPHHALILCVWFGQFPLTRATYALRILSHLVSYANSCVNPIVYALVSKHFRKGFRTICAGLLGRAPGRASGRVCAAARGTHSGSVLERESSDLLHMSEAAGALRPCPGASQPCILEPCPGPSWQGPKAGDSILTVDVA
GALR2 blocker: GALR2 (human) receptor antagonism | 0.39% of 140,000 active | inhibition, % at 4 µM | GALR2-expressing cells, antagonist mode;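 note: cells stimulated with galanin 1-16 at roughly its EC80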
MRP1 act: MRP-1 activation. H69AR cells + doxorubicin, viability rescue, CellTiter-Glo. viability increase, % at 10 µM. 0.61% of 140,000 active. AID 799;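 active = viability gain under doxorubicin at or above a set limit, the compound median plus 3 SD, cut at about 4.7% in these data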;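 note: MRP-1 overexpressing cells given doxorubicin 25 µM after compound pretreatment; 18-22 h compound pretreatment then 72 h with doxorubicin before readout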
S1P2 agonist: S1P2 (human) receptor agonism; O95136; S1P2-expressing cell line, agonist reporter read-out; activation, % at 4.5 µM; 0.46% of 97,000 active; in the data active = activation above about 16%
MRP reversal: reverses drug resistance mediated by MRP; H69AR cells + 2 uM doxorubicin, CellTiter-Glo, 72 h; differential viability (reversal), % at 10 µM; 0.04% of 85,000 active;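 active = viability drop by adding the cancer drug above about 55%, with treated viability meeting a 40% cutoff, limit read from the data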;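 note: larger differential means the compound sensitizes cells more to doxorubicin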
GALR2 blk conf: GALR2 (human) antagonism confirmed; AID 866; 60% of 480 active; GALR2-expressing cells, antagonist mode, inhibition; shares compounds with GALR2 blocker; inhibition, % at 4 µM;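 note: cells stimulated with galanin at about its EC80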
BLA inh counter: beta-lactamase inhibition, GALR2 counterscreen; inhibition, % at 4.2 µM; CHO NFAT-BLA reporter, beta-lactamase FRET, thapsigargin-stimulated; 36% of 480 active; shares compounds with GALR2 blocker; AID 867;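 active = inhibition above the mean inhibition across tested compounds plus 3 SD, cut at about 27% in these data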
Each line names hits and unclear results; the compound was inactive in the other large screens (follow-up assays come after a bar, where shown). The list is not random: actives were taken first. Their share in the collection is about 1.7%. Cut-off read from the data, not from the text of the source, unless noted: active = inhibition above about 27%; inactive = the rest.

CCOCCCNc1ncnc2c1[nH]c1ccccc12	GALR2 blocker 29 | GALR2 blk conf inactive | BLA inh counter inactive
Cc1ccccc1Nc1cccc2nonc12	GALR2 blocker 33 (no result: S1P2 blocker, S1P2 agonist, MRP reversal) | GALR2 blk conf 38 | BLA inh counter 47
C=CCN(c1ccccc1)S(=O)(=O)c1ccc(Cl)c(C(=O)OCC(=O)c2[nH]c(C)c(C(C)=O)c2C)c1	none (no result: S1P2 blocker, S1P2 agonist, MRP reversal)
CC(C)(C)C1=C(C#N)C(c2ccncc2)C(C#N)=C(N)O1 (configuration not stated)	GALR2 blocker 32 (no result: S1P2 blocker, S1P2 agonist, MRP reversal) | GALR2 blk conf inactive | BLA inh counter inactive
Cc1ccnc(N2C(=O)c3cccc4c([N+](=O)[O-])ccc(c34)C2=O)c1	S1P2 blocker 52, GALR2 blocker 36 (no result: MRP reversal) | GALR2 blk conf 42 | BLA inh counter 40
Cc1n[nH]c(C)c1N1C(=O)c2cccc3c(Br)ccc(c23)C1=O	S1P2 blocker 74, GALR2 blocker 44 | GALR2 blk conf 28 | BLA inh counter inactive
CON/C=C(\C=Nc1ccc(C(F)(F)F)cc1)c1ncc(C(F)(F)F)cc1Cl	none (no result: MRP reversal)
CC1=C(C)/C(=N\OS(=O)(=O)c2ccccc2)C=CC1=O	S1P2 blocker 96, GALR2 blocker 77 | GALR2 blk conf 78 | BLA inh counter 71
CC1CCN(C(c2cccs2)c2nnnn2Cc2ccccc2)CC1 (configuration not stated)	none
Cc1ccc(C#CC[N+]2(CC#Cc3ccc(C)cc3)CCCCC2)cc1	none (no result: S1P2 blocker, S1P2 agonist, MRP reversal)
CCCCCCCCCCn1c2c(c(=N)c3c1CCC3)CCC2	S1P2 blocker 87, GALR2 blocker 36 | GALR2 blk conf 30 | BLA inh counter 57
Cc1ccc(NC(=O)/C=C/c2ccc([N+](=O)[O-])s2)c(C)c1	GALR2 blocker 33 (no result: S1P2 blocker, S1P2 agonist, MRP reversal) | GALR2 blk conf 54 | BLA inh counter 55
Nc1nc(-c2ccccc2)cn1N	none (no result: MRP reversal)
Cc1cccc(NC(=O)/C=C/c2ccc([N+](=O)[O-])s2)c1	GALR2 blocker 32 (no result: S1P2 blocker, S1P2 agonist, MRP reversal) | GALR2 blk conf 46 | BLA inh counter 47
O=Cc1cnc(N2CCOCC2)nc1	none (no result: S1P2 blocker, S1P2 agonist, MRP reversal)
COc1ccc(OCCNc2cc(Cl)ccc2[N+](=O)[O-])cc1	GALR2 blocker 71 (no result: MRP reversal) | GALR2 blk conf inactive | BLA inh counter inactive
c1ccc2c(c1)[nH]c1c(NCC3CCCO3)ncnc12 (configuration not stated)	GALR2 blocker 28 | GALR2 blk conf 27 | BLA inh counter inactive
O=[N+]([O-])c1cc(-c2ncccn2)c([N+](=O)[O-])s1	GALR2 blocker 45 (no result: S1P2 blocker, S1P2 agonist, MRP reversal) | GALR2 blk conf 55 | BLA inh counter inactive
CC(=O)Nc1cn(C(C)=O)c(C)n1	GALR2 blocker 29 (no result: S1P2 blocker, S1P2 agonist) | GALR2 blk conf inactive | BLA inh counter inactive
O=C(O)c1ccc(N/N=C/c2cccc(F)c2)cc1	none (no result: S1P2 blocker, S1P2 agonist, MRP reversal)
O=C(NCc1ccccc1Cl)c1ccccc1Oc1ccccc1	none (no result: S1P2 blocker, S1P2 agonist, MRP reversal)
COc1ccc(OCCNc2cc(N3CCCCC3)ccc2[N+](=O)[O-])cc1	none (no result: MRP reversal)
CCOC(=O)C(O)(CC(=O)Nc1cc(F)ccc1C)C(F)(F)F (configuration not stated)	GALR2 blocker 29 | GALR2 blk conf inactive | BLA inh counter inactive
CS(=O)(=O)N1N=C(c2ccco2)CC1c1ccc(Cl)cc1 (configuration not stated)	none (no result: S1P2 blocker, S1P2 agonist, MRP reversal)
NC(=O)c1cccnc1Nc1ccccc1Cl	none (no result: S1P2 blocker, S1P2 agonist, MRP reversal)
CC(=O)SC(C[N+](=O)[O-])c1cn(C(C)=O)c2ccccc12 (configuration not stated)	GALR2 blocker 35 | GALR2 blk conf 56 | BLA inh counter inactive
O=C(NCCc1ccccc1)C(=O)N/N=C/c1ccc2c(c1)OCO2	none (no result: MRP reversal)
Cc1ccc(S(=O)(=O)O/N=C2\CCCc3ccccc32)cc1	none
COc1cccc(-c2cn3nc(C)c(C)nc3n2)c1	none
Cc1ccccc1Oc1cc(-n2ncc(Cl)c(Cl)c2=O)ncn1	GALR2 blocker 82 (no result: S1P2 blocker, S1P2 agonist, MRP reversal) | GALR2 blk conf 97 | BLA inh counter 103
COc1ccc2nc(NC(=O)C(NS(=O)(=O)c3cccc4nsnc34)C(C)C)sc2c1 (configuration not stated)	none (no result: MRP reversal)
Nc1ccc2nc(-c3cccs3)[nH]c2c1	GALR2 blocker 28 | GALR2 blk conf inactive | BLA inh counter inactive
Cc1cc(N2C(=O)C=CC2=O)c([N+](=O)[O-])cc1C	GALR2 blocker 45 (no result: S1P2 blocker, S1P2 agonist, MRP reversal) | GALR2 blk conf 46 | BLA inh counter 71
CCOC(=O)Nc1ccc2c(c1)N(C(=O)CCN1CCN3CCCC3C1)c1ccccc1CC2 (configuration not stated)	none
CCCCOC(=O)c1ccc(NC(C)=O)cc1	none (no result: MRP reversal)
COC(=O)C1=CN(CCCN2CCCC2=O)C=C(C(=O)OC)C1c1cccs1	none (no result: MRP reversal)
CCCN1C(=O)SC(CC(=O)Nc2ccccc2C)C1=O (configuration not stated)	none
O=C(C(c1ccccc1)c1ccccc1)N1CCN(CCN2C(=O)c3cccc4cccc(c34)C2=O)CC1	none (no result: S1P2 blocker, S1P2 agonist, MRP reversal)
Cc1sc(NC(=S)NC(=O)CCc2ccccc2)c(C(N)=O)c1C	GALR2 blocker 33 (no result: S1P2 blocker, S1P2 agonist, MRP reversal) | GALR2 blk conf 28 | BLA inh counter 36
CC(C)Nc1ncnc2ccc(Br)cc12	GALR2 blocker 38 (no result: S1P2 blocker, S1P2 agonist, MRP reversal) | GALR2 blk conf 36 | BLA inh counter inactive
Cc1nc2c(C)cccc2cc1C(=O)N/N=C/c1cccnc1	none (no result: S1P2 blocker, S1P2 agonist, MRP reversal)
CCCCc1nnc(NC(=O)CSc2nc(=O)cc(N)n2-c2ccccc2)s1	none
CCOC(=O)c1sc(NC(=O)c2cc(-c3ccccc3C)nc3ccccc23)c(C#N)c1C	none (no result: MRP reversal)
Nc1ccc2c(c1)C/C(=C/c1ccco1)C2=O	GALR2 blocker 29 (no result: S1P2 blocker, S1P2 agonist, MRP reversal) | GALR2 blk conf 33 | BLA inh counter 36
COc1ccc2cc(C(c3nnnn3C3CCCC3)N3CCCCCC3)c3nnnn3c2c1 (configuration not stated)	none
Cc1ccc(CN2CC(C(=O)Nc3cccc(S(=O)(=O)N4CCCCC4)c3)CC2=O)cc1 (configuration not stated)	none (no result: S1P2 blocker, S1P2 agonist, MRP reversal)
CCOC(=O)C1C(=O)CC(C)(O)C(C(=O)OCC)C1c1ccc(OC)cc1 (configuration not stated)	none
O=C(NC1CCN(C(=S)NCc2ccco2)CC1)NC12CC3CC(CC(C3)C1)C2	none (no result: MRP reversal)
Cc1sc2ncnc(NCc3cccs3)c2c1C	GALR2 blocker 28 | GALR2 blk conf inactive | BLA inh counter inactive
O=C(N/N=C/c1cc2c3c(c1O)CCCN3CCC2)c1ccccc1O	GALR2 blocker 32 (no result: S1P2 blocker, S1P2 agonist, MRP reversal) | GALR2 blk conf 35 | BLA inh counter inactive
N#C/C(=C/c1ccc(-c2ccc(S(N)(=O)=O)cc2)o1)c1nc2ccccc2s1	GALR2 blocker 28 (no result: S1P2 blocker, S1P2 agonist, MRP reversal) | GALR2 blk conf 41 | BLA inh counter 52
NC(=O)C1CCN(CC(=O)Nc2cccc(C(=O)Nc3cccc(C(F)(F)F)c3)c2)CC1	none (no result: S1P2 blocker, S1P2 agonist, MRP reversal)
O=C(Cc1ccc(Br)cc1)N1CCN(c2ccccc2)CC1	none
CCOC(=O)COc1ccccc1/C=C\[N+](=O)[O-]	GALR2 blocker 30 (no result: S1P2 blocker, S1P2 agonist, MRP reversal) | GALR2 blk conf 43 | BLA inh counter 30
CC(=O)c1c(C)[nH]c(C(=O)OCC(=O)Nc2ccc(Cl)cc2[N+](=O)[O-])c1C	GALR2 blocker 36 (no result: S1P2 blocker, S1P2 agonist, MRP reversal) | GALR2 blk conf 51 | BLA inh counter inactive
Cc1cc(NC(=O)c2cc(-c3cccc(Cl)c3)on2)no1	none

Screening data as filed in PubChem.
